Experimental data: the supplement of paper PMC6555819

Columns and labels:
Assay in all cases: PBM binding z-score (relative to random genomic background probes); higher = stronger binding; sequences stand for … in GC…GCGATTGACAGCGTAGAATGAAGG
[1] = system: FXR:RXRa (NR concentration 270 nM, RXRa partner concentration 90 nM)
Method in brief: (§1)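 Ligand-free nuclear receptor dimers were bound for 1 h to custom Agilent 4×180K protein-binding microarrays. Detection used antibodies against each partner (one per run). Binding z-scores rest on regression-normalized fluorescence, with random background probes as the reference.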

[2] = system: LXRa:RXRa (NR concentration 270 nM, RXRa partner concentration 90 nM)
Method in brief: as §1

[3] = system: LXRa homodimer (NR concentration 270 nM)
Method in brief: as §1

[4] = system: LXRb:RXRa (NR concentration 270 nM, RXRa partner concentration 90 nM)
Method in brief: as §1

[5] = system: LXRb homodimer (NR concentration 270 nM)
Method in brief: as §1

[6] = system: PPARa:RXRa (NR concentration 270 nM, RXRa partner concentration 90 nM)
Method in brief: as §1

[7] = system: PPARg:RXRa (NR concentration 180 nM, RXRa partner concentration 90 nM)
Method in brief: as §1

[8] = system: PPARg:RXRa 270nM:90nM, anti-RXR (NR concentration 270 nM, RXRa partner concentration 90 nM)
Method in brief: as §1

[9] = system: PPARg:RXRa 30nM:10nM, anti-RXR (NR concentration 30 nM, RXRa partner concentration 10 nM)
Method in brief: as §1

[10] = system: PPARg:RXRa 90nM:30nM, anti-RXR (NR concentration 90 nM, RXRa partner concentration 30 nM)
Method in brief: as §1

[11] = system: PPARg:RXRa DBDmut IVT, anti-RXR (DBD mutation: RXRa K156A/R161A, NR concentration 270 nM, RXRa partner concentration 90 nM)
Method in brief: as §1

[12] = system: PPARg:RXRa IVT, anti-PPARg (NR concentration 270 nM, RXRa partner concentration 90 nM)
Method in brief: as §1

[13] = system: PPARg DBDmut:RXRa IVT, anti-PPARg (DBD mutation: PPARg1 K132A/R137A, NR concentration 270 nM, RXRa partner concentration 90 nM)
Method in brief: as §1

[14] = system: PPARg DBDmut IVT, anti-PPARg (DBD mutation: PPARg1 K132A/R137A, NR concentration 270 nM)
Method in brief: as §1

[15] = system: PPARg homodimer (NR concentration 180 nM)
Method in brief: as §1

[16] = system: PXR:RXRa (NR concentration 270 nM, RXRa partner concentration 90 nM)
Method in brief: as §1

[17] = system: PXR homodimer (NR concentration 270 nM)
Method in brief: as §1

[18] = system: RARa:RXR (NR concentration 270 nM, RXRa partner concentration 90 nM)
Method in brief: as §1

[19] = system: RARa homodimer (NR concentration 270 nM)
Method in brief: as §1

[20] = system: RARb:RXRa (NR concentration 270 nM, RXRa partner concentration 90 nM)
Method in brief: as §1

Sequence | PBM binding z-score [1] | PBM binding z-score [2] | PBM binding z-score [3] | PBM binding z-score [4] | PBM binding z-score [5] | PBM binding z-score [6] | PBM binding z-score [7] | PBM binding z-score [8] | PBM binding z-score [9] | PBM binding z-score [10] | PBM binding z-score [11] | PBM binding z-score [12] | PBM binding z-score [13] | PBM binding z-score [14] | PBM binding z-score [15] | PBM binding z-score [16] | PBM binding z-score [17] | PBM binding z-score [18] | PBM binding z-score [19] | PBM binding z-score [20]
TCTATGAGTTGATTAGGGCAACCGAAACAGCGGA | 0.319 | 0.351 | -0.0686 | 0.151 | -0.328 | 1.07 | 0.39 | 1.31 | 2.32 | 1.65 | 1.35 | 1.19 | -0.00987 | -0.582 | -0.0125 | 0.279 | -0.195 | 0.487 | -0.0986 | 0.711
TGAATGAGGTTATAAGACCAGGGAACGTTGCAAA | 1.42 | 1.55 | -0.275 | 0.883 | -0.347 | 2.44 | 1.25 | 1.65 | 0.679 | 1.33 | 1.18 | 1.75 | 0.985 | 0.561 | 0.257 | 0.794 | -0.0148 | 1.33 | 0.0796 | 1.29
CGTCCAGGGTCATAGGAGGTCAGTGAAGACAGAT | 7.36 | 7.25 | 2.83 | 6.26 | 0.185 | 5.85 | 5.65 | 5.78 | 2.38 | 4.63 | 1.75 | 3.92 | 0.473 | -0.113 | 4.96 | 6.84 | 2.73 | 6.61 | 2.39 | 4.79
TCTAGTTGGTCACGGAGGTCACGCACGACGGGTA | 3.96 | 4.14 | 2.94 | 3.75 | 0.74 | 4.54 | 4.03 | 4.7 | 3.7 | 4.38 | 2.9 | 4.62 | 1.18 | 2.02 | 3.23 | 4.93 | 1.26 | 5.23 | 1.73 | 4.33
TAGCCTAGGTCATCCAGGGGCCAGTATAGAAAGC | 4.4 | 3.37 | 0.176 | 2.82 | 0.318 | 3.66 | 2.57 | 2.47 | 0.738 | 1.52 | 1.23 | 2.73 | 0.724 | -0.3 | 1.93 | 2.6 | -0.246 | 3.55 | 0.127 | 3.98
CGTCCAAAGTCAGAGAGGTCAGTGAATGCCGAGT | 1.93 | 2.04 | 1.25 | 1.98 | 0.362 | 2.51 | 0.249 | 0.942 | -0.0025 | 0.475 | 0.254 | 0.644 | -0.212 | -0.647 | 1.79 | 3.05 | 1.35 | 2.85 | 0.862 | 3.27
ACTAGCAGGCCAAGTTTGGCTCACTCAAACAAAG | -0.477 | -0.516 | -0.635 | -0.722 | -0.853 | -0.363 | -0.294 | -0.625 | -0.674 | -0.715 | 0.281 | 0.0532 | -0.751 | -1.04 | -0.78 | -0.576 | -0.582 | -0.454 | -0.674 | 0.218
ATCTCTAGCTAAAGTTCAGTGAAAGATCGATAGA | 0.485 | 1.83 | 1.89 | 1.01 | 0.585 | 1.74 | 1.63 | 3.25 | 1.53 | 2.85 | -0.514 | 0.413 | 0.743 | 0.86 | 1.51 | 1.8 | 1.85 | 1.04 | 1.01 | 2.68
TCTATTAATTGAAGGGCAACCGACGAGTCCGTTT | 0.489 | 1 | 1.77 | 0.808 | 0.497 | 1.16 | 0.0188 | 1.99 | 3.93 | 2.74 | 2.49 | 0.956 | 0.163 | 1.02 | 1.56 | 0.915 | 1.96 | 0.829 | 1.43 | 1.45
CGTCAAAGTTCAACTAAGGTAACGTAAAGCACGC | 7.09 | 6.32 | 4.44 | 4.24 | 1.99 | 5.14 | 5.22 | 5.44 | 2.32 | 4.08 | 0.3 | 2.33 | 1.23 | 0.815 | 2.8 | 5.69 | 3.56 | 4.67 | 2.05 | 5.43
CGTCAAACTTCAAGGTAACGTAACAGAAAGCAGC | 0.471 | 0.1 | 0.0122 | 0.289 | 0.209 | 0.32 | 0.645 | 0.119 | 0.337 | 0.21 | 0.101 | 0.749 | 0.373 | 0.926 | 0.291 | 0.178 | 0.193 | 0.544 | -0.134 | 0.507
CCTTACGGGTCACGAAGTTATAGCACGACGAGCG | 6.04 | 3.71 | -0.266 | 3.39 | -0.139 | 5.75 | 6.25 | 5.64 | 2.5 | 4.43 | 3.76 | 4.76 | 0.631 | -0.0727 | 1.89 | 3.31 | -0.0842 | 3.86 | 0.765 | 4.51
TCTCGGAGGACAAGAAGGTCAGAGCTTTCCAGAG | 1.04 | 1.14 | 0.138 | 0.982 | -0.842 | 1.9 | 0.179 | 1.35 | 2.52 | 1.71 | 1.27 | 0.839 | -0.347 | -1 | 0.686 | 1.71 | 1.64 | 1.69 | 0.0458 | 3.07
CAGCCTAGGGCAGGGCCAGTATAGGAGGAACGTT | -0.713 | -0.785 | -0.921 | -1.11 | -1.4 | -0.747 | -0.037 | -0.861 | -0.884 | -1.24 | -0.842 | -0.372 | -2.01 | -1.9 | -1.39 | -1.13 | -0.815 | -0.853 | -0.656 | 0.716
